Bioassay records as filed in PubChem BioAssay.
RGS4-Gao reg: modulators of RGS4 binding to Galphao, primary screen, biochemical, multiplexed bead flow cytometry; Guanine nucleotide-binding protein G(o) subunit alpha (Homo sapiens), P09471; actives lie on both sides; binding response (% of control), % at 10 µM; actives 0.33% (n = 220,000); in the data active = binding response below about 49% or above about 150%; inactive = in between;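 note: fluorescent Galphao activated with aluminum fluoride binding bead-coupled RGS4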
Target sequence (P09471 whole entry, looked up): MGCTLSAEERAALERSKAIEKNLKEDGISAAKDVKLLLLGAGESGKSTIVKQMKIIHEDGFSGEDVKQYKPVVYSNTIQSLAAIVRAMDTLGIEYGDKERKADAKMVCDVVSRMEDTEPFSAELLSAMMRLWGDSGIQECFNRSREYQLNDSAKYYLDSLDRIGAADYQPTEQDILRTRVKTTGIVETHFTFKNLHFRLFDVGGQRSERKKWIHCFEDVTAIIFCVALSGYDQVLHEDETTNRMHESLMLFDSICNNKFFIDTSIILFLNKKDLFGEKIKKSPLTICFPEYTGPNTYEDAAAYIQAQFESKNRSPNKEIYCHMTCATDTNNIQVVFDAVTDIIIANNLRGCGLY
GSH fluor: compound fluorescence on glutathione beads, profiling panel, artefact control, biophysical, 488/530 nm, flow cytometry; GSH beads flow cytometry, compound fluorescence 488/530 nm; stronger effect = higher value; fluorescence (KMESF) at 10 µM; actives 0.25% (n = 190,000); in the data active = fluorescence above about 89;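 note: glutathione beads carrying GST-tagged Bcl family fusion proteins plus one bare bead set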
RGS8-Gao reg: RGS8-Galphao binding modulators, primary screen, biochemical, multiplexed bead flow cytometry; response (percent of control binding), % at 10 µM; AID 1423, 2008; actives 0.34% (n = 220,000); actives lie on both sides; in the data active = response below about 60% or above about 140%; inactive = in between;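 note: Galphao activated as the GDP aluminium fluoride complex binding bead-coupled RGS8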
RGS7-Gao: RGS7-Galphao binding modulators, primary screen, biochemical, multiplexed bead flow cytometry. Guanine nucleotide-binding protein G(o) subunit alpha (Homo sapiens), P09471. actives lie on both sides. binding response (% of control), % at 10 µM. actives 0.35% (n = 220,000). AID 1439, 2008; in the data active = binding response below about 49% or above about 150%;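 note: fluorescent Galphao held in activated GDP-AlF4 state binding bead-coupled RGS7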
Avidin fluor: green autofluorescence of compounds with avidin beads – biophysical, 488/530 nm, flow cytometry, artefact control, profiling panel; compound fluorescence 488/530 nm; stronger effect = higher value; fluorescence (KMESF) at 10 µM; actives 0.38% (n = 220,000); in the data active = fluorescence above about 47
RGS16-Gao: modulators of RGS16 binding to Galphao, primary screen, biochemical, human proteins, multiplexed bead flow cytometry. Regulator of G-protein signaling 16 (Homo sapiens) + Guanine nucleotide-binding protein …. bead-based flow cytometry RGS16-Galphao binding, fluorescence; actives lie on both sides. binding response (% of control), % at 10 µM. actives 0.38% (n = 220,000). AID 1441, 2008;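 note: Galphao activated by GDP with aluminum fluoride before binding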
Target sequence (O15492 whole entry, looked up): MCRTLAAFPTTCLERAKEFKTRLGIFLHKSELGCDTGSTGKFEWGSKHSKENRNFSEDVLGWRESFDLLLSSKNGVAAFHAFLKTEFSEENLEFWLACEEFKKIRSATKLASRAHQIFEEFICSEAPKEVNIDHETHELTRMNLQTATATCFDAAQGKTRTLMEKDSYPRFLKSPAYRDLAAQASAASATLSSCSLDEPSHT
Target sequence (P09471 whole entry, looked up): as the sequence (P09471 whole entry, looked up) above
RGS4-Gao HTS: modulators of RGS–Galpha-o binding, primary screen, biochemical, multiplexed beads, flow cytometry, RGS4/7/8/16/19. shares compounds with RGS16-Gao. multiplexed bead flow cytometry. RGS4–Galpha-o binding response, % at 10 µM. actives 99% (n = 1,600);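 note: fluorescently labeled Galpha-o bound to GDP with aluminium fluoride binding biotinylated RGS beads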
Biotin-avidin: disruption of biotin probe capture by avidin, counter-screen for RGS protein interaction modulators, biochemical, flow cytometry, bead-based | shares compounds with RGS16-Gao | streptavidin beads, fluorescein-biotin binding | inhibition, % at 10 µM | 1,700 tested, under 10 active | AID 1783, 2009;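 active = inhibition above 50%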;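 note: median green fluorescence of gated singlet beads compared with DMSO control wells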
RGS8-Gao confirm: RGS8-Galphao binding modulators, confirmation, biochemical, multiplexed bead flow cytometry, single concentration; binding response (% of control), % at 10 µM; shares compounds with RGS16-Gao; AID 1836, 2009; actives 3% (n = 1,700); bead-based flow cytometry RGS8-Galphao binding, fluorescence; actives lie on both sides; in the data active = binding response below about 72% or above about 130%; inactive = in between;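 note: Galphao activated as GDP AlF4 complex before binding bead RGS8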
RGS7-Gao confirm: RGS7-Galphao binding modulators, confirmation, biochemical, multiplexed bead flow cytometry, single concentration; shares compounds with RGS16-Gao; bead-based flow cytometry RGS7-Galphao binding; actives lie on both sides; response (percent of control binding), % at 10 µM; actives 7.8% (n = 1,700); in the data active = response below about 75% or above about 130%; inactive = in between;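 note: fluorescent Galphao activated with GDP and aluminum fluoride binding bead-coupled RGS7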
RGS16-Gao conf: modulators of RGS16-Galphao protein binding, confirmation, biochemical, single concentration, multiplexed bead flow cytometry; shares compounds with RGS16-Gao; bead-based flow cytometry; actives lie on both sides; response (% of control binding), % at 10 µM; actives 4% (n = 1,700); AID 1838, 2009; in the data active = response below about 74% or above about 130%; inactive = in between;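 note: Galphao activated as the GDP aluminium fluoride complex binding bead-coupled RGS16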
RGS4-Gao single: modulators of RGS4-Galphao protein binding, confirmation, biochemical, single concentration, multiplexed bead flow cytometry; shares compounds with RGS16-Gao; actives lie on both sides; binding response (% of control), % at 10 µM; actives 4% (n = 1,700); in the data active = binding response below about 74% or above about 130%; inactive = in between
RGS19-Gao conf: regulators of RGS19-Galphao binding, confirmation, biochemical, single point, multiplexed bead flow cytometry. shares compounds with RGS16-Gao. bead-based flow cytometry RGS19-Galphao binding; actives lie on both sides. response (percent of control binding), % at 10 µM. actives 5% (n = 1,700). AID 1841, 2009; in the data active = response below about 50% or above about 160%; inactive = in between
Numbers stand for hits; [ ] = another dose, or the depositor's remark. Only some compounds are listed: those with a hit (about 1.2% of all), similar ones and a draw of the others. Unless noted, the rule behind the calls is not given here.

How did CC(NC(=O)c1sc2cc([N+](=O)[O-])ccc2c1Cl)C(C)(C)C (stereo not given) do in these assays?
RGS4-Gao reg: inactive; GSH fluor: inactive; RGS8-Gao reg: inactive; RGS7-Gao: inactive; Avidin fluor: inactive; RGS16-Gao: 15; RGS4-Gao HTS: 98; Biotin-avidin: inactive; RGS8-Gao confirm: 65; RGS7-Gao confirm: inactive; RGS16-Gao conf: 41; RGS4-Gao single: inactive; RGS19-Gao conf: 16

Results for S=C(NCc1ccco1)Nc1ccc(Oc2ccc(Cl)cc2)cc1 ?
RGS4-Gao reg: -36.6; RGS8-Gao reg: 14.0; RGS7-Gao: inconclusive; Avidin fluor: inactive; RGS16-Gao: -19.8; Biotin-avidin: inactive; RGS8-Gao confirm: inactive; RGS7-Gao confirm: inactive; RGS16-Gao conf: inactive; RGS4-Gao single: inactive; RGS19-Gao conf: inactive

What do the screens show for `CC(=O)c1cccc(NC(=O)COC(=O)COc2ccc(Cl)cc2)c1`?
RGS4-Gao reg: inactive; GSH fluor: inactive; RGS8-Gao reg: inactive; RGS7-Gao: inactive; Avidin fluor: inactive; RGS16-Gao: inactive

How did CS(=O)(=O)N(CC(=O)NCC1CCCO1)c1cc(Cl)c(Cl)cc1Cl (stereo not given) do in these assays?
RGS4-Gao reg: inactive; GSH fluor: inactive; RGS8-Gao reg: inactive; RGS7-Gao: inactive; Avidin fluor: inactive; RGS16-Gao: inactive

What do the screens show for `Cc1cc(Oc2ccc(C#N)cc2)nc(N2CCOCC2)n1`?
RGS4-Gao reg: 41; GSH fluor: inactive; RGS8-Gao reg: 55; RGS7-Gao: 43; Avidin fluor: inactive; RGS16-Gao: inactive; Biotin-avidin: inactive; RGS8-Gao confirm: inactive; RGS7-Gao confirm: inactive; RGS16-Gao conf: inactive; RGS4-Gao single: inactive; RGS19-Gao conf: inactive

Results for Cc1nn(Cc2ccccc2Cl)c2sc(C(=O)Nc3ccccc3N3CCOCC3)cc12 ?
RGS4-Gao reg: inactive; GSH fluor: inactive; RGS8-Gao reg: inactive; RGS7-Gao: inactive; Avidin fluor: inactive; RGS16-Gao: inactive

How did COc1ccc(OC)c(C2=NOC(C(=O)Nc3cccc(C(C)=O)c3)C2)c1 (stereo not given) do in these assays?
RGS4-Gao reg: 157[activator]; GSH fluor: inactive; RGS8-Gao reg: inactive; RGS7-Gao: 303[activator]; Avidin fluor: 413; RGS16-Gao: inactive; Biotin-avidin: inactive; RGS8-Gao confirm: inactive; RGS7-Gao confirm: inactive; RGS16-Gao conf: inactive; RGS4-Gao single: inactive; RGS19-Gao conf: inactive

What do the screens show for `CCc1cc(C=NC2CCCCC2)c(O)s1`?
RGS4-Gao reg: -60; GSH fluor: inactive; RGS8-Gao reg: -0.4; RGS7-Gao: -28; Avidin fluor: inactive; RGS16-Gao: -39; Biotin-avidin: inactive; RGS8-Gao confirm: inactive; RGS7-Gao confirm: inactive; RGS16-Gao conf: inactive; RGS4-Gao single: inactive; RGS19-Gao conf: inactive

Results for O=c1c2cc(Cl)ccc2[nH]c(=S)n1Cc1cccs1 ?
RGS4-Gao reg: inactive; GSH fluor: inactive; RGS8-Gao reg: inactive; RGS7-Gao: inactive; Avidin fluor: inactive; RGS16-Gao: 17; RGS4-Gao HTS: 94; Biotin-avidin: inactive; RGS8-Gao confirm: inactive; RGS7-Gao confirm: inactive; RGS16-Gao conf: inactive; RGS4-Gao single: inactive; RGS19-Gao conf: inactive

How did Nc1ccccc1N1CCOCC1 do in these assays?
RGS4-Gao reg: inactive; GSH fluor: inactive; RGS8-Gao reg: inactive; RGS7-Gao: inactive; Avidin fluor: inactive; RGS16-Gao: inactive

How did CCCCOc1ccc(-c2nc(SCC(N)=O)n[nH]2)cc1 do in these assays?
RGS4-Gao reg: inactive; GSH fluor: inactive; RGS8-Gao reg: inactive; RGS7-Gao: inactive; Avidin fluor: inactive; RGS16-Gao: inactive

What do the screens show for `Cc1cccc(/C(N)=N/OC(=O)C23CC4CC(CC(C4)C2)C3)c1`?
RGS4-Gao reg: inactive; GSH fluor: inactive; RGS8-Gao reg: 55.7; RGS7-Gao: inactive; Avidin fluor: inactive; RGS16-Gao: 12.1; RGS4-Gao HTS: 80.1; Biotin-avidin: inactive; RGS8-Gao confirm: inactive; RGS7-Gao confirm: inactive; RGS16-Gao conf: inactive; RGS4-Gao single: inactive; RGS19-Gao conf: inactive

How did Cc1cc(C)nc(N2CCC(C(=O)NNC(=O)Cc3ccccc3)CC2)n1 do in these assays?
RGS4-Gao reg: inactive; RGS8-Gao reg: inactive; RGS7-Gao: inconclusive; Avidin fluor: inactive; RGS16-Gao: inactive

What do the screens show for `COCc1cc(C)nc(OCC(=O)N/N=C/c2ccc(O)cc2O)c1C#N`?
RGS4-Gao reg: inactive; GSH fluor: inactive; RGS8-Gao reg: 55; RGS7-Gao: inactive; Avidin fluor: inactive; RGS16-Gao: inactive; RGS4-Gao HTS: 55; Biotin-avidin: inactive; RGS8-Gao confirm: inactive; RGS7-Gao confirm: inactive; RGS16-Gao conf: inactive; RGS4-Gao single: inactive; RGS19-Gao conf: inactive
